Laboratory results taken from PubChem BioAssay.
The source made the active and inactive calls.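 The calls were made as follows: active = viability at or below 10% of carrier control in both of two separate runs; inconclusive = viability at or below 10% in only one of the two runs; inactive = the rest.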

Test: reduced viability of SK-BR-3 breast cancer cells – cell-based, 24 h, human, pilot screen (AID 572);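 also: compound exposure lasted between 18 and 24 h rather than exactly 24 h; 100% = carrier-treated control wells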
Conditions: SK-BR-3 viability, CellTiter-Glo luminescence, at 10 µM, stronger effect = lower value
For `Cc1cc2c(c(=O)o1)C(Cc1ccccc1)C(C#N)=C(N)O2` (stereo not given), the viability was 94% (inactive). With `O=C(C1CC1)N1CCC(c2nc(-c3ccc(S(=O)(=O)NCC4CCCO4)cc3)no2)CC1` (stereo not given) the viability was 74.5% (inactive). For `N#Cc1c(NC(=O)CSc2nc(N)cc(=O)[nH]2)sc2c1CCCCCC2`, the viability was 104% (inactive). For `O=C(NCCCNC1CCCCC1)c1ccc(/C=N/O)nc1`, the viability was 84% (inactive). For `CCOC(=O)CNC(=O)CSc1ncnc2c1cnn2Cc1ccccc1`, the viability was 96% (inactive). With `CCn1nc(CC(=O)Nc2nnc(CC(=O)N3CCCCC3)s2)c2ccccc2c1=O` the viability was 96% (inactive). In the case of `C/C(N)=C(/C#N)C(=O)COC(=O)c1cc(C)n(-c2ccc(F)cc2)c1C`, the viability is reported as 91% (inactive). With `COc1cc(CNc2ccc(N3CCOCC3)c(C(=O)O)c2)ccc1OCC(N)=O` the viability was 106% (inactive). For `Cc1oc(C(=O)O)cc1CSCc1cc(C(=O)O)c(C)o1`, the viability was 104% (inactive). In the case of `c1ccc(CN2C3=NCCCN3c3ccccc32)cc1`, the viability is reported as 79% (inactive). In the case of `COc1ccc(OC)c(NC(=O)CSc2nc3ccccc3c(=O)n2CCNC(C)=O)c1`, the viability is reported as 118% (inactive). For `Cc1cccc(CS(=O)(=O)Cc2ccc(C(=O)NCC3CCCO3)o2)c1` (stereo not given), the viability was 85.5% (inactive). In the case of `COc1ccccc1N1CCN(C(=O)c2oc3cc(C)c(C)cc3c2C)CC1`, the viability is reported as 117% (inactive). With `COc1cccc(NC(=O)COC(=O)c2ccco2)c1` the viability was 112% (inactive). For `COCCNC(=O)c1c(N)n(CCC2=CCCCC2)c2nc3ccccc3nc12`, the viability was 102% (inactive). For `Cc1ccccc1C(=O)Nc1c(C(=O)N2CCCC2)cnn1-c1ccccc1`, the viability was 112% (inactive). With `O=C(Cn1cnc2c(nnn2Cc2ccc(Cl)cc2)c1=O)NCC1CCCO1` (stereo not given) the viability was 120% (inactive). In the case of `Cc1nc2ncnn2c(N2CCC(C(=O)NC3CCCC3)CC2)c1Cc1ccccc1`, the viability is reported as 88% (inactive). For `COCCn1nnnc1C(C(C)C)N1CCN(C(=O)c2ccco2)CC1` (stereo not given), the viability was 92.5% (inactive). With `CCOc1cc(-c2nc3ccccn3c2NCC2CCCO2)ccc1O` (stereo not given) the viability was 69.5% (inactive). In the case of `O=C(Nc1ccccc1N1CCN(C(=O)c2ccc(Cl)cc2)CC1)c1cc2ccccc2o1`, the viability is reported as 69.5% (inactive). For `O=C(CCC(=O)N(c1cccc(F)c1)C(C(=O)NC1CCCC1)c1ccncc1)Nc1cccnc1` (stereo not given), the viability was 100% (inactive). For `COc1ccc(S(=O)(=O)N2CCSC2c2ccccc2)cc1` (stereo not given), the viability was 82% (inactive). In the case of `CCCOC(=O)C1[C@H]2C(=O)N(CCCOC)C[C@]23C=C[C@H]1O3` (stereo not given in full), the viability is reported as 92.5% (inactive). For `COc1cc2c(cc1OC)C(C)N(C(=O)c1cc3n(n1)C(C(F)(F)F)CC(c1ccco1)N3)CC2` (stereo not given), the viability was 108% (inactive). For `Cc1ccc(NC(=O)N2CCC(c3nc4c(nnn4Cc4cccc(Cl)c4)c(=O)[nH]3)CC2)cc1`, the viability was 81.5% (inactive). In the case of `Cc1nc(NCCNC(=O)c2ccco2)c2c(C)c(C)sc2n1`, the viability is reported as 87.5% (inactive). In the case of `Cc1c(NC(=O)CSc2nnc3sc4ccccc4n23)c(=O)n(-c2ccccc2)n1C`, the viability is reported as 94% (inactive). In the case of `COc1ccc(-c2nnc3sc(-c4c(OC)cccc4OC)nn23)cc1`, the viability is reported as 105% (inactive). With `COC(=O)c1ccccc1NC(=O)CSc1nnc(-c2ccncc2)o1` the viability was 98% (inactive). In the case of `COc1ccc(Cl)cc1NC(=O)c1oc(C)nc1C`, the viability is reported as 91% (inactive). For `CCOC(=O)CC(=O)Nc1c(C)cc(C)cc1C`, the viability was 94.5% (inactive). For `O=S(=O)(c1ccccc1)c1nc(-c2ccco2)oc1NCCCN1CCOCC1`, the viability was 91% (inactive). For `O=C(COC(=O)c1ccc(S(=O)(=O)Nc2ccccc2)cc1)NCCN1C(=O)CSC1=O`, the viability was 107% (inactive). In the case of `Cc1cc(C)c(-c2cc(C(=O)Nc3c(C)n(C)n(-c4ccccc4)c3=O)[nH]n2)c(O)c1`, the viability is reported as 99.5% (inactive). For `COc1ccc(-c2nnc(SCC(=O)N3CCCCC3)o2)cc1OC`, the viability was 104% (inactive). In the case of `Cc1cc(Br)ccc1NC(=O)CCN1C(=O)c2ccncc2C1=O`, the viability is reported as 104% (inactive). With `CC1=C(C(=O)N2CCCCC2)C2(CCC(C)CC2)OC1=O` (stereo not given) the viability was 90% (inactive). With `CCCN(CCC)S(=O)(=O)c1ccc(C(=O)Nc2nnc(-c3cccc(OC)c3)o2)cc1` the viability was 98.5% (inactive). In the case of `CC(C)(C)c1cc(CCC(=O)N2CCNCC2)c(C(C)(C)C)cc1O`, the viability is reported as 106% (inactive).
